Only some compounds are listed: those with a hit (about 3.6% of all), similar ones and a draw of the others.
Epigenetic derep: epigenetic control regulation, reporter derepression; murine LDR cells, GFP reporter derepression, 30 h; Potency, µM (doses to about 53.9 µM), for the others: at the highest dose GFP activation, hits mostly activators; hit rate 0.2% among 280,000; AID 1865; further: % of control where 0% means no effect; nearly all actives have a fitted effect of over 60% in size
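Derepression of a silenced CMV-GFP reporter in murine LDR cells is scored by enumerating GFP-positive cells with a laser-scanning microplate cytometer after 30 hours of treatment at 37 C.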
NPSR antagonist: blocks cAMP signaling of the human neuropeptide S receptor | Q6W5P4 | CHO-NPSR cells, cAMP TR-FRET, antagonist mode | Potency, µM (titrated, usually from 38.3 µM), inactives show at the top dose activity change, negative = inhibition, actives largely listed as inhibitors | hit rate 1% among 220,000; further: on the % scale 0 is the no-effect control and ±100 the full control effect; nearly all actives have a fitted effect of over 50% in size
Target sequence (Q6W5P4 whole entry, looked up): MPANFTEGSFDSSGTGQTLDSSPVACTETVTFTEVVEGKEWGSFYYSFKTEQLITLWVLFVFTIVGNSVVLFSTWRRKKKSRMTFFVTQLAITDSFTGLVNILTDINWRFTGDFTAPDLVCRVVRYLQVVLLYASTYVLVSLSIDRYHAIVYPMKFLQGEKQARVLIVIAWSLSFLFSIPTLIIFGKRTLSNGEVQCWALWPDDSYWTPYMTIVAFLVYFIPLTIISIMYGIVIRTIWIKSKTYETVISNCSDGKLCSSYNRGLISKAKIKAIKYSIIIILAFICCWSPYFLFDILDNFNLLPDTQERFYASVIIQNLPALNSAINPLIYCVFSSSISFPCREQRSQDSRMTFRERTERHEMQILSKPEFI
KDM4E inh: blocks human JMJD2E demethylase activity; B2RXH2; JMJD2E catalytic domain, FDH-coupled NADH fluorescence (FDH is formaldehyde dehydrogenase); Potency, µM (doses to about 57.1 µM), for inactives: top-dose activity change, negative = inhibition, most hits filed as inhibitors; hit rate 1.6% among 230,000; AID 2147; active means well fitted inhibition curve with a large enough effect, not every such curve was filed as active; inconclusive means small, poorly fitted or top-dose-only effect, or another doubt; inactive means no such curve, though single readings can be large or run the other way;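 further: 0% = wells with enzyme and -100% = buffer wells without enzyme; nearly all actives have a fitted effect of over 50% in size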
Target sequence (B2RXH2 1-337 limits assumed): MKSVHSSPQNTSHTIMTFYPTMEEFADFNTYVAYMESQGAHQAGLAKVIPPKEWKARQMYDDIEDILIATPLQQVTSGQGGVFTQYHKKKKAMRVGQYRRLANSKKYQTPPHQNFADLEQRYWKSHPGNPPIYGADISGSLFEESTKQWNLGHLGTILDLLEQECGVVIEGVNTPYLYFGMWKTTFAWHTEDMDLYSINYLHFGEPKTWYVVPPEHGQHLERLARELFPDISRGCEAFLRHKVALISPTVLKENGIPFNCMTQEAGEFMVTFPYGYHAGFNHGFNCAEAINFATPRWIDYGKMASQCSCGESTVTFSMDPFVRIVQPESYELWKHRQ
GCN5L2 inh: GCN5L2 (KAT2A) acetyltransferase inhibition | Potency, µM (series often up to 58.9 µM), for inactives: at the highest dose activity change, negative = inhibition, most hits filed as inhibitors | AID 504327 | GCN5L2 HAT assay, ThioGlo1 CoA-SH fluorescence | Q92830 | hit rate 0.21% among 390,000; further: on the % scale 0 is the no-effect control and ±100 the full control effect
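Titration-based screen in which CoA formation is detected via maleimide probe ThioGlo1 (50uM) turning fluorescent on thiol reaction; substrates H3(1-25) 75uM and acetyl-CoA 70uM, GCN5L2 20nM, 20 min incubation at room temperature.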
IMPase Li inh: cell-permeable IMPase inhibitors with lithium potentiation; CHO-M1 cells, IP1 TR-FRET (IP-One), carbachol + lithium; Potency, µM (top dose mostly 59.4 µM), inactives show at the highest dose activity, negative = IMPase inhibition, hits mostly inhibitors; hit rate 0.35% among 210,000; AID 1457;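 further: IP1 builds up when IMPase is blocked and the TR-FRET signal falls; plate controls were basal vehicle for no effect and high inhibitor control for full effect; nearly all actives have a fitted effect of over 50% in size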
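Steps: plate 2000 CHO-M1 cells per well and culture 16–30 h; add compound and lithium; incubate 30 min, 37C; add d2-IP1 tracer and Eu cryptate anti-IP1 antibody in lysis buffer; read after 10 min at room temperature.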
Sfp inh: inhibitors of Bacillus subtilis Sfp phosphopantetheinyl transferase. Q9F4F7. Biochemical Sfp PPTase activity, qHTS. Potency, µM, for the others: largest response in the series, negative = inhibition, usual class: inhibitors. hit rate 3.5% among 310,000;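 further: the enzyme is Sfp with the accession as filed and its product quenches rhodamine fluorescence; 0% = enzyme reaction without inhibitor and -100% = no enzyme wells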
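Step 1, compound plus 15 nM Sfp-PPTase, 15 min, room temperature. Step 2, add rhodamine-CoA (5 uM) and BHQ-2-YbbR (12.5 uM). Step 3, read 525/598 nm fluorescence at 0 and 30 min.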
Starred values were filed as active, the others as inactive; ? = inconclusive; / = no result shown; [ ] = dose if it differs, or a comment. Unless noted, the call rests on the fitted dose curve; in most records, active means well fitted curve in the direction sought with a large enough effect; inconclusive means small, poorly fitted or top-dose-only effect, or another doubt; inactive means no such curve, though single readings can be large; an effect the other way counts as inactive or inconclusive. Potency means the concentration at half of the fitted maximal effect.

SMILES | Epigenetic derep | NPSR antagonist | KDM4E inh | GCN5L2 inh | IMPase Li inh | Sfp inh
Cc1cccc(C(=O)n2nc(C)c(S(=O)(=O)N3CCOCC3)c2C)c1 | 0% | / | / | -3% | / | /
O=C1CC(N(O)C2CC(=O)N(Cc3ccccc3)C2=O)C(=O)N1Cc1ccccc1 (centres undefined) | -1% | -4%[46.1 µM] | 0% | -4% | 6%[38.3 µM] | 45µM*
C=CCCN(Cc1ccc(OC)cc1)S(=O)(=O)c1ccccc1Br | / | / | / | / | / | -5%
Cc1cccc(/C=C2/Sc3ccc(C(=O)NCCCN4CCOCC4)cc3NC2=O)c1 | / | / | / | -1% | / | 50µM*
Cc1cccc(-c2nnc3sc(-c4ccccc4C)nn23)c1 | -1% | ? | -7% | -6% | 50%[38.3 µM] | 50µM*
CC(C)(C)c1ccc(C2=NC(=O)C(CC(=O)O)S2)cc1 (centres undefined) | -2% | 11% | -18% | -17% | / | 50µM*
CN1CCN(C(=S)NC(=O)c2ccc(Cl)cc2)CC1 | -6% | -3% | 10% | -10% | 8% | 35µM*
N#CC(C#N)=C1C=CC=CN1/C(=C\c1ccco1)C(=O)c1ccc(Cl)cc1 | 11% | ? | -12% | 39% | 22% | 14µM*
[O-]/C(=C(\C(=S)Nc1cccc2ccccc12)[n+]1ccccc1)c1ccc(OC(F)F)cc1 | -1% | -8% | ? | 1% | 4% | 45µM*
Oc1cccc2ccc(SSc3ccc4cccc(O)c4n3)nc12 | / | / | / | / | 18% | /
CC(=O)NC(c1ccccc1)c1cc([N+](=O)[O-])c2cccnc2c1O (centres undefined) | -2% | -12% | 16µM* | 1% | 6% | 2.2µM*
CC(C)(C)OC(=O)NCCCC[C@H](NC(=O)c1[nH]cnc1C(=O)Nc1ccccc1)C(=O)OC(C)(C)C | -3% | ? | -1% | -26% | / | 22%
C=CC1=C(C)C2=Cc3c(C=C)c(C)c4[n]3[Sn+2][n]3c(c(C)c(CCC(=O)O)c3=CC3=NC(=C4)C(C)=C3CCC(=O)O)=CC1=N2 | -1% | / | ? | ? | 16% | 10µM*
CCC(C)NC(=O)c1ccc2c(c1)N(Cc1ccccc1)C(=O)c1ccccc1S2 (centres undefined) | 2% | / | / | 3% | / | /
CCN1CCN(Cc2ccc(NC(=O)c3ccc(C)c(/C=C/c4cnc(Nc5cc(N6CCNCC6)nc(C)n5)cn4)c3)cc2C(F)(F)F)CC1 | / | / | / | -11% | / | 56µM*
Cc1cccnc1NC(=S)NCCc1ccccc1 | -1% | -41% | ? | -12% | 20% | 40µM*
O=C(O)/C(=C/c1ccco1)c1ccccc1 | -1% | -1% | -6% | -5% | -2% | 22µM*
O=C(CSc1nnc(NC(=O)c2ccccc2F)s1)NCC1CCCO1 (centres undefined) | / | / | / | -3% | / | 50µM*
CC1=CS/C(=C(/C#N)C(=O)NCc2ccco2)N1c1ccccc1 | 11% | -10%[46.1 µM] | -1% | -1% | -2%[38.3 µM] | 2%
NC(N)=NCCC[C@H](NC(=O)CC1(CC(=O)N2CCN(C3c4ccccc4NC(=O)c4ccccc43)CC2)CCCC1)C(=O)NCCn1c(=O)n(-c2ccccc2)n(-c2ccccc2)c1=O (some centres undefined) | 0% | / | 2% | / | 7% | ?
COCCSc1ccccc1C(=O)NCc1ccco1 | 0% | -22%[46.1 µM] | 6% | -21% | 30%[38.3 µM] | 18µM*
CC(C)(C)NC(=O)C(c1ccncc1)N(C(=O)Cn1nnc(-c2ccc(F)cc2)n1)c1ccccc1F (centres undefined) | 1% | 22% | 1% | -5% | 11% | ?
C(=N\Nc1nc2ccccc2[nH]1)/c1cccc2cccnc12 | 6% | ? | 25µM* | -4% | / | -8%
CCCCCCCCCCCCCCCC(=O)OC[C@H](COP(=O)([O-])OCC[N+](C)(C)C)OC(=O)CCCCCCCCCCCCCCC | 0% | 0% | 0% | 2% | -9% | -3%
CC(=O)NC(=S)NNC(=O)COc1ccc([N+](=O)[O-])cc1 | 1% | -4% | -1% | -5% | 0% | -18%
SMILES | Epigenetic derep | NPSR antagonist | KDM4E inh | GCN5L2 inh | IMPase Li inh | Sfp inh
O=C(c1ccc(S(=O)(=O)N2CCOCC2)cc1)N(c1ccc(F)cc1)C1C=CS(=O)(=O)C1 (centres undefined) | -2% | 1%[46.1 µM] | -19% | -30% | 8% | 20%
Cc1ccc2cc(CCNC(=O)CC(C)(C)C)c(=O)[nH]c2c1C | -1% | -44% | 6% | -6% | 13µM* | 1%
CC(=O)c1c(C)[nH]c(C2=NNC(=NCc3ccccc3)SC2)c1C | -1% | -32% | ? | -2% | -20% | 50µM*
Cc1ccc(NC(=O)c2c(C)nn(-c3ccccc3)c2-n2cccc2)c(Cl)c1 | 7% | / | / | 0% | / | /
CC(C)(C)c1ccc2c(S(=O)(=O)O)c(C(C)(C)C)ccc2c1 | / | / | / | -3% | / | 3%
CCOc1ccc(NC(=S)NC(=O)/C=C/c2ccco2)cc1 | / | / | / | ? | / | 9%
Clc1ccc(-c2nnc(Sc3nc4ccccc4o3)c3ccccc23)cc1 | 0% | 6%[46.1 µM] | 6% | 3% | -7%[38.3 µM] | -19%
CCn1c2ccccc2c2cc(CNCc3ccc(OC)cc3OC)ccc21 | 1% | ? | 3% | 0% | 8% | 22µM*
CN(C)C(=O)c1ccc(-c2nc(NC3CCNCC3)c3ccccc3n2)cc1 | / | / | / | -6% | -7% | 14%
NCCSS(=O)(=O)CCN | / | / | / | / | -3% | /
N#C/C(=C/c1ccc(N2CCCCC2)cc1)c1cccc(F)c1 | 2% | -19% | 0% | -2% | 3% | -8%
CC[n+]1c(/C=C/c2ccc(N(C)C)cc2)ccc2ccccc21 | 4% | 5µM* | -3% | -18% | 72% | -28%
O=C(O)c1ccc(Nc2nc(-c3ccc([N+](=O)[O-])cc3)nc3ccccc23)cc1 | / | / | / | -24% | / | 50µM*
O=c1[nH]c2ccccc2c(O)c1SCCO | 1% | -1% | ? | -6% | -3% | 79µM*
S=C(NNC(=S)Nc1ccccc1)Nc1ccccc1 | / | / | / | -3% | / | 50µM*
CN(Cc1ccccc1)C(=O)COC(=O)/C=C/c1ccco1 | -4% | 5% | -7% | ? | -1% | 35µM*
Cc1ccc(C(=O)CSc2cc(C)nc(SCC(=O)c3ccccc3)n2)cc1 | 6% | -23%[46.1 µM] | -3% | -8% | 49%[38.3 µM] | 6%
COc1ccc(C(=O)OCc2cc3cccc(C)c3[nH]c2=O)cc1 | -7% | -7%[46.1 µM] | ? | 0% | 10µM* | 0%
COc1ccccc1N1C(=O)CC(Sc2n[nH]c(-c3cccc(C)c3)n2)C1=O (centres undefined) | -2% | ? | 1% | -13% | 2% | 5.6µM*
CN1CCN(c2ncnc3ccc(-c4cccc(NS(C)(=O)=O)c4)cc23)CC1 | / | / | / | -16% | 23% | 17%
